Data from the supplement of paper PMC11732987, “Enantioselective OTUD7B fragment discovery through chemoproteomics screening and high-throughput optimisation” (Communications Chemistry, 2025).

Legend:
Assay in all cases: log2 ratio of Biotin-Ahx-Ub-VS probe labelling (compound/DMSO); higher = less target engagement, active = hit call of the paper (q ≤ 0.05, log2 ratio ≤ -1)
Conditions in all cases: treatment time: 3 h
[1] = compound: CCC1N(CCc2sccc12)C(=O)CCl
Method in brief: (§1)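 Compound at 50 or 200 µM, or DMSO, was applied for 3 h in triplicate to HEK293T lysate (495 µg per sample, Tris/CHAPS/IGEPAL buffer with protease inhibitors), after which Biotin-Ahx-Ub-VS was added at 0.5 µM final for 1 h. The labelled DUBs were pulled down with NeutrAvidin, digested with LysC and trypsin, and run by diaPASEF LC-MS/MS. Ratios are averaged base-two logs of compound over DMSO from median-normalised label-free quantities by unpaired t-test, counting only proteins with at least 2 unique peptides.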

[2] = compound: CN1c2ccccc2C(CS1(=O)=O)NC(=O)CCl
Method in brief: as §1

[3] = compound: Cl.ClCC(=O)N1CCc2ncncc2C1
Method in brief: as §1

[4] = compound: Cl.Cn1ncc2C(CCCc12)NC(=O)CCl
Method in brief: as §1

[5] = compound: ClCC(=O)NC1CCOc2ccccc12
Method in brief: as §1

[6] = compound: ClCC(=O)NC1CCCc2ccccc12
Method in brief: (§2)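 Spectronaut label-free, global-median-normalised protein quantities underlie these values, which are average ratios of compound to vehicle from an unpaired t-test. They are reported as log2 and include only proteins identified by two or more unique peptides. Samples of HEK293T lysate (495 µg) were treated in triplicate with a compound concentration series or vehicle for 3 h, then labelled with Biotin-Ahx-Ub-VS at 0.5 µM final for 1 h before NeutrAvidin enrichment, LysC and trypsin digestion, and diaPASEF LC-MS/MS.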

[7] = compound: ClCC(=O)N[C@@H]1CCCc2ccccc12
Method in brief: as §2

[8] = compound: ClCC(=O)N[C@H]1CCCc2ccccc12
Method in brief: as §2

[9] = compound: CCC1N(CCc2cc(OC)c(Cl)cc12)C(=O)CCl
Method in brief: as §1

[10] = compound: CCCC1N(CCc2cc(OC)c(OC)cc12)C(=O)CCl
Method in brief: as §1

Measured: log2 ratio of Biotin-Ahx-Ub-VS probe labelling

USP36 (UniProt Q9P275)
UniProt Q9P275, sequence (Q9P275 whole entry): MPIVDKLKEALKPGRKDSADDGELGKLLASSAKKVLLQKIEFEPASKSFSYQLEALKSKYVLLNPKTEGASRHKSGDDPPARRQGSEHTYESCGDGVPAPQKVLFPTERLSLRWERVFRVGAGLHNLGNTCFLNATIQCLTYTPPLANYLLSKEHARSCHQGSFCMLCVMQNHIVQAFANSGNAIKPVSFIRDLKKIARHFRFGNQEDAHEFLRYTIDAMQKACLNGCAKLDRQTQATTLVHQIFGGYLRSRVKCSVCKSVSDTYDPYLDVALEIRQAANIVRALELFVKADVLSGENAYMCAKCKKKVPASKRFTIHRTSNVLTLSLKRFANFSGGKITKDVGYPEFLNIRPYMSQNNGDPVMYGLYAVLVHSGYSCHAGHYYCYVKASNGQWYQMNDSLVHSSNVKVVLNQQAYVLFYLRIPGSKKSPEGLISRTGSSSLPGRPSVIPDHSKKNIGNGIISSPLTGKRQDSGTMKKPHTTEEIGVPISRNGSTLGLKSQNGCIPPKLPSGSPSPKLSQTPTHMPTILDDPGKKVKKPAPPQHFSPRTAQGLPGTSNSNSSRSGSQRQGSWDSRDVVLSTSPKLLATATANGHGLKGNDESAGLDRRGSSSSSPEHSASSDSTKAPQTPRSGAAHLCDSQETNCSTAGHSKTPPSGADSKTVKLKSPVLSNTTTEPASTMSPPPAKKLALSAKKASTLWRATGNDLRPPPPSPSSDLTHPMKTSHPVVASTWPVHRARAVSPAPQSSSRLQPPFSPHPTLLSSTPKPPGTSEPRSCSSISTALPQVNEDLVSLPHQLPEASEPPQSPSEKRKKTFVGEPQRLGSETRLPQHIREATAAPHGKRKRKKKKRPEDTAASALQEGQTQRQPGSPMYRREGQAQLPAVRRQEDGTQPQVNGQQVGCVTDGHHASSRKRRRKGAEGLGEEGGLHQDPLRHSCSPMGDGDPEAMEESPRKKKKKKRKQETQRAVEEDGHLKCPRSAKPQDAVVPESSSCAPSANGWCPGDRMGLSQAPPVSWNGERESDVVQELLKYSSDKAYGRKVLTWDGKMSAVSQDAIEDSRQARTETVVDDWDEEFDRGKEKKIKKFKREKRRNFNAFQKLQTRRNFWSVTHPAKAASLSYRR
inactive: [1]; compound concentration: 50uM 0.0835 | [1]; compound concentration: 200uM 0.229 | [2]; compound concentration: 50uM -0.127 | [2]; compound concentration: 200uM -0.0119 | [3]; compound concentration: 50uM -0.031 | [3]; compound concentration: 200uM -0.0419 | [4]; compound concentration: 50uM -0.145 | [4]; compound concentration: 200uM 0.158 | [5]; compound concentration: 50uM -0.121 | [5]; compound concentration: 200uM 0.283 | [6]; compound concentration: 0.78uM 0.0108 | [6]; compound concentration: 1.56uM -0.0128 | [6]; compound concentration: 3.13uM -0.0405 | [6]; compound concentration: 6.25uM -0.0421 | [6]; compound concentration: 12.5uM -0.0282 | [6]; compound concentration: 25uM -0.0131 | [6]; compound concentration: 50uM -0.0217 | [6]; compound concentration: 100uM -0.0954 | [6]; compound concentration: 200uM -0.112 | [7]; compound concentration: 0.78uM 0.107 | [7]; compound concentration: 1.56uM -0.0192 | [7]; compound concentration: 3.13uM 0.083 | [7]; compound concentration: 6.25uM 0.157 | [7]; compound concentration: 12.5uM 0.0169 | [7]; compound concentration: 25uM 0.092 | [7]; compound concentration: 50uM -0.0214 | [7]; compound concentration: 100uM 0.019 | [7]; compound concentration: 200uM -0.0674 | [8]; compound concentration: 0.78uM -0.0951 | [8]; compound concentration: 1.56uM 0.0305 | [8]; compound concentration: 3.13uM 0.102 | [8]; compound concentration: 6.25uM -0.0246 | [8]; compound concentration: 12.5uM -0.0557 | [8]; compound concentration: 25uM -0.0153 | [8]; compound concentration: 50uM -0.0239 | [8]; compound concentration: 100uM -0.0145 | [8]; compound concentration: 200uM 0.0455 | [9]; compound concentration: 50uM -0.334 | [9]; compound concentration: 200uM -0.141 | [10]; compound concentration: 50uM -0.272 | [10]; compound concentration: 200uM -0.0152

UniProt O00487
UniProt O00487, sequence (O00487 whole entry): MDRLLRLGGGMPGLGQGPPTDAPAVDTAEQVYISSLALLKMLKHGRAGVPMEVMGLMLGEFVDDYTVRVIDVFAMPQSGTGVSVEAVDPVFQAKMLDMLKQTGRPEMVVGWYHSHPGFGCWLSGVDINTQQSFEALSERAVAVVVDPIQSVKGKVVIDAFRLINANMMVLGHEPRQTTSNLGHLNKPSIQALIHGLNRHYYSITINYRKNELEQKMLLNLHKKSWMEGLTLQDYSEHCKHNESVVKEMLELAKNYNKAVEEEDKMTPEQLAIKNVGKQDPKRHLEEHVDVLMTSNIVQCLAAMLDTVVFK
inactive: [1]; compound concentration: 50uM -0.193 | [1]; compound concentration: 200uM -0.218 | [2]; compound concentration: 50uM -0.0425 | [2]; compound concentration: 200uM -0.0779 | [3]; compound concentration: 50uM 0.107 | [3]; compound concentration: 200uM -0.106 | [4]; compound concentration: 50uM -0.124 | [4]; compound concentration: 200uM -0.336 | [5]; compound concentration: 50uM 0.217 | [5]; compound concentration: 200uM -0.351 | [6]; compound concentration: 0.78uM -0.644 | [6]; compound concentration: 1.56uM -0.964 | [6]; compound concentration: 3.13uM -0.768 | [6]; compound concentration: 6.25uM -0.916 | [6]; compound concentration: 12.5uM -0.0532 | [6]; compound concentration: 25uM -1.08 | [6]; compound concentration: 50uM -1.09 | [6]; compound concentration: 100uM -0.828 | [6]; compound concentration: 200uM -0.122 | [7]; compound concentration: 0.78uM -0.274 | [7]; compound concentration: 1.56uM -0.457 | [7]; compound concentration: 3.13uM -0.399 | [7]; compound concentration: 6.25uM -0.508 | [7]; compound concentration: 12.5uM -0.515 | [7]; compound concentration: 25uM -0.563 | [7]; compound concentration: 50uM -0.92 | [7]; compound concentration: 100uM 0.108 | [7]; compound concentration: 200uM -0.319 | [8]; compound concentration: 0.78uM -0.768 | [8]; compound concentration: 1.56uM -0.631 | [8]; compound concentration: 3.13uM -0.859 | [8]; compound concentration: 6.25uM -0.646 | [8]; compound concentration: 12.5uM 0.00923 | [8]; compound concentration: 25uM -0.657 | [8]; compound concentration: 50uM -0.0791 | [8]; compound concentration: 100uM -0.905 | [8]; compound concentration: 200uM -0.369 | [9]; compound concentration: 50uM 0.0571 | [9]; compound concentration: 200uM 0.132 | [10]; compound concentration: 50uM 0.000271 | [10]; compound concentration: 200uM -0.108
